KDM5B inhibitor: KDM5B demethylase inhibition; KDM5B demethylase, FDH-coupled NADH fluorescence (FDH is formaldehyde dehydrogenase); Potency, µM (highest dose often 57.7 µM), usual class: inhibitors; actives 2.6% (n = 220,000); active = well fitted inhibition curve with a large enough effect; also: 0% is about no effect; nearly all actives have a fitted effect of over 70% in size
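Compound dilutions met 200 nM (final) KDM5BΔAP for 10 min at room temperature before substrate addition. The substrate mix held 12.5 µM H3K4me3 with cofactors 25 µM α-ketoglutarate and 50 µM Fe²⁺. NADH signal gain over 30 min defined activity.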
The depositor's hits bear a star; i = inactive. The full list was thinned out, with hits kept by preference. Potency is read from the fitted curve at half-maximal effect.

SMILES | KDM5B inhibitor
Cc1cc2cc(C(=O)N3CCN(c4ncccc4C#N)CC3)ccc2o1 | 28.2µM*
COc1ccc(-c2nc3c(c(-c4ccccc4)n2)CN(C(C)=O)CC3)cc1 | 28.2µM*
Cc1ccc(Br)c(C(=O)NCc2ccnc3[nH]ccc23)c1 | i
Cc1cc(C)cc(C(=O)N2CCCC(n3cc(-c4nc(C)no4)nn3)C2)c1 (configuration not stated) | i
COC(=O)c1ccccc1NC(=O)O[C@@H]1CO[C@H]2[C@@H]1OC[C@@H]2Nc1nccc(-c2ccc3c(c2)OCO3)n1 | 28.2µM*
Cc1ccc(CNC(=O)c2ccc(CS(=O)Cc3ccc(C)cc3)o2)cc1 (configuration not stated) | i
COc1ccc(CN2C(=O)[C@@H]3C[C@@H](O)CN3C3(CNC3)C2=O)cc1 | i
O=C(COc1ccccc1Cl)c1ccc2c(c1)N(CC(=O)N1CCCC1)C(=O)CO2 | i
CN1CC(=O)N(C2CCCNCC2)Cc2c1ncnc2N1CCN(c2ccccn2)CC1 (configuration not stated) | 79.4µM*
Cc1nc(C)c(C(=O)NCC2Cn3cccc3C(=O)N2C)s1 (configuration not stated) | i
O=C(CCCc1ccccc1)N1CCC(c2noc(-c3cnccn3)n2)C1 (configuration not stated) | i
CC(=O)c1ccccc1NC(=O)COC(=O)c1ccc2ccccc2n1 | i
CN1Cc2cccn2CC1CNC(=O)NC1CCCCC1 (configuration not stated) | 28.2µM*
CC(C)NC(=O)c1cnc2c(c1)N(C(=O)Cc1ccc(C(C)C)cc1)CCC2 | i
CN(C)c1ccc(-c2noc([C@@H]3CCCN3C3CCOCC3)n2)cn1 | i
O=C(OCc1ccc([N+](=O)[O-])cc1)C1(c2cccc(F)c2)CCCC1 | i
CNC(=O)N1CCC(Oc2ncccc2C(=O)N(C)C)C1 (configuration not stated) | i
COc1ccc(-c2onc(C)c2C(=O)N(C)Cc2cc(OC)c(OC)c(OC)c2)cc1 | i
COCCNC(=O)c1nc(-c2ccc(F)cc2)c2ccccn12 | 39.8µM*
COc1ccc(/C=C2\N=C(c3ccc(Br)cc3)NC2=O)cc1OC | i
COc1ccc(/C=C(\C#N)C(=O)N2CCOCC2)cc1 | i
CNC(=O)c1cnn2c1CN(C(=O)c1ccccc1F)CC2 | i
O=C(NCc1ccc(F)cc1)c1nc(-c2ccc(F)cc2)c2ccccn12 | 31.6µM*
CC(C)c1ccc(COc2ccc(Cl)cc2C(N)=O)cc1 | i
O=C1[C@@H]2C[C@@H](CN2Cc2ccccc2)Oc2ccccc2N1CC1CC1 | i
SMILES | KDM5B inhibitor
CN1CCOc2c(C(=O)NCC[S+](C)(=O)[O-])cc(-c3ccccc3)cc21 | 31.6µM*
COc1cccc(C2CNC(=O)c3nc(Cn4nc(C)c(C)c4C)[nH]c3C2)c1 (configuration not stated) | i
CC(C)C(CNC(=O)c1cc(-c2ccncc2)nc2ccccc12)N(C)C (configuration not stated) | i
COc1ccc2[nH]c3c(c2c1)CCN(C)C31CCN(C(=O)c2nccc3ccccc23)CC1 | i
O=C(COc1ccccc1)NCCC1CCN(C(=O)Nc2ccccc2)CC1 | i
COc1ncccc1-c1cccc(CCOc2cnc3c(ccn3CC(=O)O)c2)c1 | 39.8µM*
CC(C)COc1ccc(C(=O)Nc2ccc3oc(=O)ccc3c2)cc1 | i
COCCNC(=O)C[C@@H]1C[C@H]2O[C@H](CNC3CCCC3)[C@@H](O)[C@H]2O1 | i
COc1ccc2[nH]c3c(c2c1)CCNC31CCN(C(=O)c2cnc(C)cn2)CC1 | i
CNC(=O)[C@H]1C[C@H](Oc2ccccc2)CN1C(=O)c1ccc2ccccc2n1 | i
Cc1nnnn1-c1cccc(C(=O)Nc2ccc3c(c2)C(=O)N2CCC[C@H]2C(=O)N3)c1 | i
CN(C)CCNC(=O)Cc1c[nH]c2ncc(-c3ccccc3)cc12 | 35.5µM*
COCCN1CCOc2nc(-c3cc(F)ccc3OC)ncc2C1=O | 31.6µM*
c1ccc(OCc2nnc3sc(-c4ccccc4)nn23)cc1 | i
CC(/C=C/C=C/c1ccccc1)=N\NC(=O)C1CC1c1ccc(C(C)(C)C)cc1 (configuration not stated) | i
O=C(NCCN1CCCCCC1)C1CC=CCC1 (configuration not stated) | i
CCOC(=O)CCN(Cc1cc(C)ccc1C)CC1CC1 | i
CN(Cc1ccccc1)C(=O)c1cc(-c2ccccn2)nc2ccccc12 | i
COC[C@@H]1CN(Cc2ccccn2)C[C@H]1C(=O)NC1CC1 | i
CCCC(=O)N1CCCN(C(C)C(=O)Nc2ccc(F)c(F)c2)CC1 (configuration not stated) | i
COc1ccc(-c2ncc3c(n2)OCCN(c2ccccc2)C3=O)cc1F | 28.2µM*
CS(=O)(=O)Nc1ccccc1CNC(=O)C1CCC1 | i
Cc1ccc(C(=O)N2CCC3(CC2)CC(=O)Nc2ccccc2O3)cc1 | i
CC1CCN(Cc2ccc(C(=O)N3CCCC4(CCNC4)C3)o2)CC1 (configuration not stated) | i
Cc1ccc2c(c1)SCC(=O)N2CC(=O)N(C)Cc1ccoc1 | i
SMILES | KDM5B inhibitor
C/C(CC(C)(C)c1ccccc1)=N\NC(N)=S | i
O=c1[nH]c2ccc(S(=O)(=O)Nc3c(NC4CCCCC4)c4ccccc4oc3=O)cc2o1 | i
Cc1nn(-c2ccc(F)cc2)c(C)c1CN1CCCn2nc(CO)cc2C1 | i
Cc1cc(SCC(=O)NC(=O)NC(C)C)nc2ccccc12 | i
CCC(C)Oc1ccccc1/C=C(\C#N)c1nc2ccccc2[nH]1 (configuration not stated) | i
Cc1cccc(CN2CCN(C(=O)c3cnc4ccccn4c3=O)CC2=O)c1 | 31.6µM*
CN1CCCN(C(=O)CCC[C@@H]2[C@H]3CCCN4CCC[C@@H](CN2C)[C@@H]34)CC1 | i
CCOc1ccc(-c2cc3c(=O)n(CC(=O)NCc4ccco4)ccn3n2)cc1 | i
CC(=O)NCC1CCCN(Cc2ccc(-c3ccccc3C#N)o2)C1 (configuration not stated) | 28.2µM*
COc1ccc(Cl)cc1NC(=O)CCc1ncc(-c2ccc(Cl)cc2)o1 | i
Cn1cccc1CN1CCC2(C1)C(=NC1CCCCC1)NC(=O)N2c1cccnc1 (configuration not stated) | i
COc1ccc(CNC(=O)CCc2cccnc2)cc1OC | i
O=C(C1CC1)N1CCC(Oc2cnc3c(ccn3-c3cncnc3)c2)CC1 | i
Cc1ccc(-c2ccc3nnc(CNC(=O)c4cccc(N(C)C)c4)n3n2)cc1 | i
COc1ncccc1-c1cnc2[nH]cc(CC(=O)NCc3ccco3)c2c1 | 35.5µM*
COc1cccc(-c2noc(NCc3cccc(Cl)c3)n2)c1OC | i

Assay outcomes deposited in PubChem by National Center for Advancing Translational Sciences (NCATS).
